# In PubChem BioAssay (EPA / NIEHS):
# Calls of active or inactive are those of the source. The calls were made as follows: active = hit-call score of the fitted dose curve at least 0.9, where 1 is the maximum; inactive = score below 0.9.
# Assays:
# [1] = BSK_CASM3C_SRB: Viability Assessment in the BioMAP Diversity Plus: CASM3C Assay (AID 2283050); details: primary human coronary artery smooth muscle cells;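 also: total protein by SRB staining as cytotoxicity measure in parallel cultures; cells exposed to compound for 24 h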
# [2] = read-out: Thrombomodulin, THBD (gene 7056); assay: BSK_CASM3C_Thrombomodulin: BioMAP Diversity Plus: CASM3C Assay for Thrombomodulin Biomarker Activity (AID 2283051); details: primary human coronary artery smooth muscle cells; actives raise or lower the signal;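 also: thrombomodulin protein level measured by ELISA 24 h after dosing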
# [3] = read-out: Tissue Factor, F3 (gene 2152); assay: BSK_CASM3C_TissueFactor: BioMAP Diversity Plus: CASM3C Assay for Tissue Factor Biomarker Activity (AID 2283052); details: primary human coronary artery smooth muscle cells; actives raise or lower the signal;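 also: cell surface tissue factor protein level read by ELISA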
# [4] = read-out: Interferon-gamma inducible Protein 10 (IP10), CXCL10 (gene 3627); assay: BSK_hDFCGF_IP10: BioMAP Diversity Plus: hDFCGF Assay for Interferon-gamma inducible Protein 10 (IP10) Biomarker Activity (AID 2283053); details: primary human foreskin fibroblasts; actives raise or lower the signal
# Summary of the method: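 ELISA read-out of IP-10 (CXCL10) from primary human skin fibroblasts, 24 h after compound addition. Gain or loss of signal versus DMSO baseline, bidirectional curve fitting.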
# [5] = read-out: Urokinase-type plasminogen activator receptor (uPAR), PLAUR (gene 5329); assay: BSK_CASM3C_uPAR: BioMAP Diversity Plus: CASM3C Assay for Urokinase-type plasminogen activator receptor (uPAR) Biomarker Activity (AID 2283054); details: primary human coronary artery smooth muscle cells; actives raise or lower the signal;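 also: cell-surface uPAR protein level quantified by ELISA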
# [6] = read-out: Vascular cell adhesion molecule 1 (VCAM1), VCAM1 (gene 7412); assay: BSK_CASM3C_VCAM1: BioMAP Diversity Plus: CASM3C Assay for Vascular cell adhesion molecule 1 (VCAM1) Biomarker Activity (AID 2283055); details: primary human coronary artery smooth muscle cells; actives raise or lower the signal;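 also: VCAM-1 protein level quantified by ELISA on the cells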
# [7] = read-out: Collagen III, COL3A1 (gene 1281); assay: BSK_hDFCGF_CollagenIII: BioMAP Diversity Plus: hDFCGF Assay for Collagen III Biomarker Activity (AID 2283056); details: primary human foreskin fibroblasts; actives raise or lower the signal
# Summary of the method: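 ELISA read-out of collagen III from human skin fibroblast cultures sampled 24 h post-dosing. Values were derived by bidirectional fitting relative to the DMSO vehicle control.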
# [8] = read-out: Epidermal growth factor receptor (EGFR), EGFR (gene 1956); assay: BSK_hDFCGF_EGFR: BioMAP Diversity Plus: hDFCGF Assay for Epidermal growth factor receptor (EGFR) Biomarker Activity (AID 2283057); details: primary human foreskin fibroblasts; actives raise or lower the signal
# Summary of the method: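 ELISA readout of EGFR on human dermal fibroblasts (primary foreskin cells), 24 h post-dosing; bidirectional curve fit vs DMSO baseline, gain or loss of signal scored.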
# [9] = read-out: Interleukin-8 (IL8), CXCL8 (gene 3576); assay: BSK_hDFCGF_IL8: BioMAP Diversity Plus: hDFCGF Assay for Interleukin-8 (IL8) Biomarker Activity (AID 2283058); details: primary human foreskin fibroblasts; actives raise or lower the signal
# Summary of the method: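 Cells used are human skin primary fibroblasts. Chemical is added, cultures run 24 h, then IL-8 is quantified by ELISA, and gain or loss versus DMSO control is fitted in both directions.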
# [10] = BSK_hDFCGF_Proliferation: Cell Proliferation Assessment in the BioMAP Diversity Plus: hDFCGF Assay (AID 2283059); details: primary human foreskin fibroblasts;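 also: curves fitted for both rise and fall of signal versus DMSO baseline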
# Summary of the method: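 Primary human foreskin fibroblasts, sub-confluent; […]; 10% TCA fix, 0.1% SRB stain, A560 total protein. Gain/loss fitted bidirectionally vs DMSO control.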
smiles,measurement,setting,value
O=C(O)COc1ccc(Cl)cc1Cl,outcome,[1],inactive
same,outcome,[2],inactive
same,outcome,[3],inactive
same,outcome,[4],inactive
same,outcome,[5],inactive
same,outcome,[6],inactive
same,outcome,[7],inactive
same,outcome,[8],inactive
same,outcome,[9],inactive
same,outcome,[10],inactive
CCS(=O)(=O)c1cccnc1S(=O)(=O)NC(=O)Nc1nc(OC)cc(OC)n1,outcome,[1],inactive
same,outcome,[2],inactive
same,outcome,[3],inactive
same,outcome,[4],inactive
same,outcome,[5],inactive
same,outcome,[6],inactive
same,outcome,[7],inactive
same,outcome,[8],inactive
same,outcome,[10],inactive
CNC(=O)Oc1cccc(N=CN(C)C)c1,outcome,[1],inactive
same,outcome,[2],inactive
same,outcome,[3],inactive
same,AC50,[4],15.2 µM (active)
same,outcome,[5],inactive
same,outcome,[6],inactive
same,outcome,[7],inactive
same,outcome,[8],inactive
same,AC50,[10],24.2 µM (active)
COP(=S)(OC)Oc1ccc([N+](=O)[O-])cc1,outcome,[1],inactive
same,outcome,[2],inactive
same,outcome,[3],inactive
same,AC50,[4],20.3 µM (active)
same,outcome,[5],inactive
same,outcome,[6],inactive
same,AC50,[7],16.6 µM (active)
same,outcome,[8],inactive
same,outcome,[10],inactive
CCCN(CCC)c1c([N+](=O)[O-])cc(C(F)(F)F)cc1[N+](=O)[O-],outcome,[1],inactive
same,outcome,[2],inactive
same,outcome,[3],inactive
same,AC50,[4],15.2 µM (active)
same,outcome,[5],inactive
same,outcome,[6],inactive
same,outcome,[7],inactive
same,outcome,[8],inactive
same,AC50,[10],29.6 µM (active)
Cc1[nH]c(=O)n(C(C)(C)C)c(=O)c1Cl,outcome,[1],inactive
same,outcome,[2],inactive
same,outcome,[3],inactive
same,outcome,[4],inactive
same,outcome,[5],inactive
same,outcome,[6],inactive
same,outcome,[7],inactive
same,outcome,[8],inactive
same,outcome,[10],inactive
CC(C)OC(=O)Nc1cccc(Cl)c1,outcome,[1],inactive
same,outcome,[2],inactive
same,outcome,[3],inactive
same,outcome,[4],inactive
same,outcome,[5],inactive
same,outcome,[6],inactive
same,outcome,[7],inactive
same,outcome,[8],inactive
same,outcome,[10],inactive
O=[N+]([O-])/N=C1\NCCN1Cc1ccc(Cl)nc1,outcome,[1],inactive
same,outcome,[2],inactive
same,outcome,[3],inactive
same,outcome,[4],inactive
same,outcome,[5],inactive
same,outcome,[6],inactive
same,outcome,[7],inactive
same,outcome,[8],inactive
same,outcome,[10],inactive
C[C@H]1[C@H](c2ccc(Cl)cc2)SC(=O)N1C(=O)NC1CCCCC1,outcome,[1],inactive
same,AC50,[2],14.9 µM (active)
same,outcome,[3],inactive
same,AC50,[4],20 µM (active)
same,outcome,[5],inactive
same,outcome,[6],inactive
same,AC50,[7],5.46 µM (active)
same,outcome,[8],inactive
same,AC50,[10],9.3 µM (active)
CCOC1Oc2ccc(OS(C)(=O)=O)cc2C1(C)C (stereo unspecified),outcome,[1],inactive
same,outcome,[2],inactive
same,outcome,[3],inactive
same,outcome,[4],inactive
same,outcome,[5],inactive
same,outcome,[6],inactive
same,outcome,[7],inactive
same,outcome,[8],inactive
same,outcome,[10],inactive
CN1CSC(=S)N(C)C1,outcome,[1],inactive
same,outcome,[2],inactive
same,outcome,[3],inactive
same,AC50,[4],16 µM (active)
same,outcome,[5],inactive
same,AC50,[6],20 µM (active)
same,outcome,[7],inactive
same,outcome,[8],inactive
same,AC50,[10],13.5 µM (active)
C#CCN1C(=O)COc2cc(F)c(N3C(=O)C4=C(CCCC4)C3=O)cc21,outcome,[1],inactive
same,outcome,[2],inactive
same,outcome,[3],inactive
same,outcome,[4],inactive
same,outcome,[5],inactive
same,outcome,[6],inactive
same,outcome,[7],inactive
same,outcome,[8],inactive
same,outcome,[10],inactive
CCc1ccc(C(=O)NN(C(=O)c2cc(C)cc(C)c2)C(C)(C)C)cc1,outcome,[1],inactive
same,outcome,[2],inactive
same,outcome,[3],inactive
same,outcome,[4],inactive
same,outcome,[5],inactive
same,outcome,[6],inactive
same,outcome,[7],inactive
same,outcome,[8],inactive
same,outcome,[10],inactive
N#Cc1c(Cl)c(Cl)c(Cl)c(C#N)c1Cl,AC50,[1],2 µM (active)
same,outcome,[2],inactive
same,AC50,[4],0.148 µM (active)
same,AC50,[5],5.03 µM (active)
same,AC50,[6],1.62 µM (active)
same,AC50,[7],0.148 µM (active)
same,outcome,[8],inactive
same,AC50,[10],0.148 µM (active)
CNC(=O)CSP(=S)(OC)OC,outcome,[1],inactive
same,outcome,[2],inactive
same,outcome,[3],inactive
same,outcome,[4],inactive
same,outcome,[5],inactive
same,outcome,[6],inactive
same,outcome,[7],inactive
same,outcome,[8],inactive
same,outcome,[10],inactive
[2H]C1([2H])[n+]2ccccc2-c2cccc[n+]2C1([2H])[2H],outcome,[1],inactive
same,outcome,[2],inactive
same,outcome,[3],inactive
same,AC50,[4],5.27 µM (active)
same,outcome,[5],inactive
same,outcome,[6],inactive
same,AC50,[7],1.16 µM (active)
same,outcome,[8],inactive
same,AC50,[10],8.95 µM (active)
COP(=O)(OC)OC=C(Cl)Cl,outcome,[1],inactive
same,outcome,[2],inactive
same,outcome,[3],inactive
same,outcome,[4],inactive
same,outcome,[5],inactive
same,outcome,[6],inactive
same,outcome,[7],inactive
same,outcome,[8],inactive
same,outcome,[10],inactive
CCC(C)(NC(=O)c1cc(Cl)c(C)c(Cl)c1)C(=O)CCl (stereo unspecified),AC50,[1],23.4 µM (active)
same,outcome,[2],inactive
same,outcome,[3],inactive
same,AC50,[4],5.56 µM (active)
same,AC50,[5],11.5 µM (active)
same,AC50,[6],9.89 µM (active)
same,AC50,[7],11.3 µM (active)
same,AC50,[8],30.6 µM (active)
same,AC50,[10],4.14 µM (active)
COC(=O)c1ccccc1S(=O)(=O)NC(=O)N(C)c1nc(C)nc(OC)n1,outcome,[1],inactive
same,outcome,[2],inactive
same,outcome,[3],inactive
same,AC50,[4],28.7 µM (active)
same,outcome,[5],inactive
same,outcome,[6],inactive
same,outcome,[7],inactive
same,outcome,[8],inactive
same,outcome,[10],inactive
CNC(=O)/C=C(\C)OP(=O)(OC)OC,outcome,[1],inactive
same,outcome,[2],inactive
same,outcome,[3],inactive
same,outcome,[4],inactive
same,outcome,[5],inactive
same,outcome,[6],inactive
same,outcome,[7],inactive
same,outcome,[8],inactive
same,outcome,[10],inactive
COC(=O)c1ccccc1S(=O)(=O)NC(=O)Nc1nc(C)nc(OC)n1,outcome,[1],inactive
same,outcome,[2],inactive
same,outcome,[3],inactive
same,outcome,[4],inactive
same,outcome,[5],inactive
same,outcome,[6],inactive
same,outcome,[7],inactive
same,outcome,[8],inactive
same,outcome,[10],inactive
COP(=S)(OC)Oc1ccc(SC)c(C)c1,outcome,[1],inactive
same,outcome,[2],inactive
same,outcome,[3],inactive
same,outcome,[4],inactive
same,outcome,[5],inactive
same,outcome,[6],inactive
same,outcome,[7],inactive
same,outcome,[8],inactive
same,outcome,[10],inactive
CCC(C)Nc1c([N+](=O)[O-])cc(C(C)(C)C)cc1[N+](=O)[O-] (stereo unspecified),outcome,[1],inactive
same,outcome,[2],inactive
same,outcome,[3],inactive
same,AC50,[4],15.3 µM (active)
same,outcome,[5],inactive
same,outcome,[6],inactive
same,outcome,[7],inactive
same,AC50,[8],33 µM (active)
same,AC50,[10],20 µM (active)
CCN(CC)C(=O)SCc1ccc(Cl)cc1,outcome,[1],inactive
same,outcome,[2],inactive
same,outcome,[3],inactive
same,outcome,[4],inactive
same,outcome,[5],inactive
same,outcome,[6],inactive
same,outcome,[7],inactive
same,outcome,[8],inactive
same,outcome,[10],inactive
O=C(NC(=O)c1c(F)cccc1F)Nc1ccc(OC(F)(F)C(F)OC(F)(F)F)c(Cl)c1 (stereo unspecified),outcome,[1],inactive
same,outcome,[2],inactive
same,outcome,[3],inactive
same,outcome,[4],inactive
same,outcome,[5],inactive
same,outcome,[6],inactive
same,outcome,[7],inactive
same,outcome,[8],inactive
same,outcome,[10],inactive
CC1(c2ccc(Oc3ccccc3)cc2)OC(=O)N(Nc2ccccc2)C1=O (stereo unspecified),outcome,[1],inactive
same,outcome,[2],inactive
same,outcome,[3],inactive
same,outcome,[4],inactive
same,AC50,[5],5.52 µM (active)
same,AC50,[6],18 µM (active)
same,outcome,[7],inactive
same,outcome,[8],inactive
same,outcome,[10],inactive
O=C1c2ccccc2C(=O)N1SC(Cl)(Cl)Cl,AC50,[1],29 µM (active)
same,AC50,[2],4.99 µM (active)
same,outcome,[3],inactive
same,AC50,[4],20 µM (active)
same,AC50,[5],33.8 µM (active)
same,outcome,[7],inactive
same,outcome,[8],inactive
same,AC50,[10],29.7 µM (active)
N#CN,outcome,[1],inactive
same,outcome,[2],inactive
same,outcome,[3],inactive
same,outcome,[4],inactive
same,outcome,[5],inactive
same,outcome,[6],inactive
same,outcome,[7],inactive
same,outcome,[8],inactive
same,outcome,[10],inactive
